# Hits are enriched below; roughly 4.6% of the tested compounds scored in any of these assays.
# TRHR agonist: TRH receptor (human) agonism; TRHR cells, calcium flux fluo-8, FDSS agonist mode; 360,000 compounds, 0.18% hits; activation, % at 2 µM; AID 493084; P34981; also: 0% is about no effect
#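 Agonist-mode FDSS calcium read (Ex 480/Em 530, 1 s cycles) in 1536-well TRHR cells with fluo-8 dye, after 10-cycle baseline and 23 nL compound addition; TRH at EC20 (10 nM final) added afterwards for the enhancer phase.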
# D1 antag: human D1 dopamine receptor antagonism. P21728. HEK293 TREx D1 cells, calcium flux, dopamine EC80; hits give low values. activity change, negative = inhibition, % at 10 µM. 360,000 compounds, 3.2% hits; in the data active = activity change below about -30%; also: % is scaled to controls: 0 for no effect and ±100 for the full control effect
# Target sequence (P21728 whole entry, looked up): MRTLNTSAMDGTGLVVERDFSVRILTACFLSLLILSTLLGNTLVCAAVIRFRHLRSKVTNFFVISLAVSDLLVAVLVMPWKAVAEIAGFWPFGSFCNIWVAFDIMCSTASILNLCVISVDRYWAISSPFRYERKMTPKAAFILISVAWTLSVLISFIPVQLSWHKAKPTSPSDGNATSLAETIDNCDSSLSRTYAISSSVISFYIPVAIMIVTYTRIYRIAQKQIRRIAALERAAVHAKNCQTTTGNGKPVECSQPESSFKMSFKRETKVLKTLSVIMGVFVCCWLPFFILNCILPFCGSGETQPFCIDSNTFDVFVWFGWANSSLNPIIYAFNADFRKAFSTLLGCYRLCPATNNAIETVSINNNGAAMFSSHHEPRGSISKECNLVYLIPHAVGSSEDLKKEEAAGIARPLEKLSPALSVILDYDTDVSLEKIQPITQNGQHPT
#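 Antagonism measured as reduced calcium response to an EC80 dopamine addition following 180 s compound pre-read; cells were inducible HEK293 Trex D1 plated overnight at 30 C, read kinetically at 1 cycle/sec.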
# TRHR PAM: allosterically enhances the human TRH receptor. P34981. TRHR cells, fluo-8 calcium fluorescence, EC20 TRH enhancement. enhancement, % at 2 µM. 360,000 compounds, 0.66% hits; in the data active = enhancement above about 30%; also: 0% is about no effect
#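 Enhancer read-out: after compound pinning and an initial kinetic agonist-mode read, an EC20 of TRH (10 nM final) was injected and fluo-8 calcium signal (Ex 480/Em 530) followed at 1 s/cycle for 100 cycles in TRHR-expressing cells.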
# D1 potentiator: enhances dopamine response at the human D1 receptor; AID 504651; P21728; potentiation, % at 10 µM; HEK293 TREx D1 cells, calcium flux, dopamine EC20 potentiation; 360,000 compounds, 0.036% hits; in the data active = potentiation above about 30%; also: 0% is about no effect
# D1 agonist: activates the human D1 dopamine receptor; P21728; HEK293 T-REx D1 cells, calcium flux, agonist mode; activation, % at 2 µM; 360,000 compounds, 1% hits; also: 0% is about no effect
#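 Tetracycline-induced HEK293 TREx D1 cells, force-coupled to calcium signalling, were dye-loaded with a no-wash calcium kit. Compound was pin-added after a 10 s baseline. Fluorescence was read kinetically at 1 cycle/s for 180 s, with calcium rises flagged as agonism.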
# * hit, by the source's call; nt = not tested or not shown; ! = a repeat was not active. Rule as the data show it, unless noted: active = activation above about 30%; inactive = the rest.
SMILES,TRHR agonist,D1 antag,TRHR PAM,D1 potentiator,D1 agonist
COCCCNC(=O)c1sc2nc(C)c(C(=O)Nc3ccc(C)cc3C)c(-c3ccccc3Cl)c2c1N,0,-32*,-1,-1,1
CCN1CCN(C(=O)c2cnn(-c3ccc(F)cc3)c2-n2cccc2)CC1,-1,-16,8,0,2
Cc1cc(=O)c(C(=O)O)nn1-c1cccc(C(F)(F)F)c1,0,13,-1,-3,-1
CCCCC(=O)Nc1ccc(OCc2cc(=O)n3ccc(C)cc3n2)cc1,0,0,-2,-1,0
Cc1cccc(C(=O)NC2CCN(C#N)CC2)c1,-2,-15,-2,2,-1
Cc1ccc(OCC(=O)Nc2ccc(N3CCCC3)cc2)cc1C,0,8,2,-10,0
COc1ccccc1OCCNC(=O)c1ccc(C)c(S(=O)(=O)N2CCOCC2)c1,0,-6,13,-7,30*
COc1ccccc1NC(=O)CCN1C(=O)C2C3CCC(C3)C2C1=O (centres undefined),0,-78*,-2,-6,1
CC(C)C[C@H]1C(=O)N2CCC[C@H]2[C@]2(O)O[C@](NC(=O)[C@@H]3C=C4c5cccc6[nH]c(Br)c(c56)CC4N(C)C3)(C(C)C)C(=O)N12 (some centres undefined),10,-42*,-6,-4,10
CC(C)CC(C(=O)NC(=O)NCc1ccccc1)N1C(=O)c2ccccc2C1=O (centres undefined),0,-79*,-1,-9,2
CCCSCCCNC(=O)Cn1cc2c(n1)CCC(C)C2 (centres undefined),-1,-2,-1,-1,0
CCN(CC(=O)Nc1sc2c(c1C#N)CCC(C)C2)CC(=O)NC1CCS(=O)(=O)C1 (centres undefined),6,-60*,13,-13,9
Cc1nc2nc(SCc3ccc(F)cc3Cl)nn2c(C)c1Cc1ccccc1,0,2,3,3,0
CCN(C(=O)c1cc2c(s1)-c1c(C)cccc1OC2)c1cc(C)ccc1C,0,3,-3,-1,1
Cc1ccc(C=Nc2ccccc2C(=O)Nc2ccccc2)cc1,0,-9,6,-4,0
Cc1c(Cl)cccc1NC(=O)CCCn1nc(C)c2sc3ccccc3c2c1=O,0,12,-2,1,0
CCc1ccc2oc(C(=O)N3CCN(c4ccc(OC)cc4)CC3)cc(=O)c2c1,-1,-41*,-1,-6,6
O=C(Nc1c2c(nc3ccccc13)CCCC2)c1ccccc1Cl,1,7,-3,-8,0
Cc1ccc2c(=O)cc(C(=O)Nc3cccc(C(F)(F)F)c3)oc2c1C,1,-3,1,2,1
O=C(CCc1nnc2ccc(NCc3ccc(F)cc3)nn12)NC1CCCC1,1,-16,-3,-9,3
N#Cc1nc(Nc2cccc(-c3ccccc3)c2)nc(NC2CCCC2)n1,1,-31*,1,-5,5
N/C(=N\OC(=O)COc1ccc(Br)cc1)c1ccncc1,0,-39*,0,-7,11
Cc1cc(C)nc(OC(=O)c2c(Cl)cc(Cl)cc2Cl)n1,-1,-11,30*,-2,3
Cc1ccc(N(C)C(CNS(=O)(=O)c2ccccc2)c2ccccc2)cc1 (centres undefined),0,-48*,2,-1,3
COc1ccccc1CNC(=O)C1CCC(CNS(=O)(=O)c2ccc3c(c2)CCCC(=O)N3)CC1 (centres undefined),0,-27,-2,-3,3
COc1ccc(CNC(=O)c2sc3nc[nH]c(=O)c3c2C)cc1,1,1,1,-2,1
O=C(CCC1CCCC1)N1CCN(S(=O)(=O)c2ccc(Br)cc2)CC1,-1,-31*,-8,-8,0
COC(=O)c1ccc(NC(=S)NCCc2ccccc2)cc1,0,-10,3,-8,12
Cc1ccc(C(=O)NC(=S)Nc2ccccc2C(F)(F)F)cc1C,-1,8,-1,6,-3
Cc1ccc(SCc2ccc(C(=O)Nc3cccc([N+](=O)[O-])c3)cc2)cc1,1,-51*,-1,-3,6
